Laboratory results published in PubChem BioAssay (NCATS).
Results filed as inconclusive are left out. Calls of active or inactive are those of the source. Calls follow the shape of the dose curve; as a rule, active = well fitted curve in the direction sought with a large enough effect; inconclusive = small, poorly fitted or top-dose-only effect, or another doubt; inactive = no such curve, though single readings can be large; an effect the other way counts as inactive or inconclusive.

Experiments:
[1] = target: Rap guanine nucleotide exchange factor 3 (Homo sapiens) (UniProt O95398); assay: Confirmatory qHTS for antagonist of cAMP-regulated guanine nucleotide exchange factor 3 (EPAC1) (AID 1645880); also: nearly all actives have a fitted effect of over 55% in size; also: potency is read from the fitted curve at half-maximal effect
Summary of the method: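 Released BODIPY-GDP fluoresces less than Rap1-bound BODIPY-GDP; the signal is followed at 480/540 nm at 5-min intervals over 30 min, after 5 min at room temperature. Reactions contain 100 nM EPAC1, 250 nM RAP1B-BODIPY-GDP and 50 uM GDP; results are normalized to ATA and DMSO.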

[2] = target: Rap guanine nucleotide exchange factor 3 (Homo sapiens) (UniProt O95398); assay: Confirmatory qHTS for agonist of cAMP-regulated guanine nucleotide exchange factor 3 (EPAC1) (AID 1645881); also: nearly all actives have a fitted effect of over 75% in size; also: potency is read from the fitted curve at half-maximal effect;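 as to activation: EPAC1 catalysed release of BODIPY-GDP from Rap1B seen as fluorescence loss; 100% = effect of cAMP agonist control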
[3] = target: Rap guanine nucleotide exchange factor 4 (Homo sapiens) (UniProt Q8WZA2); assay: Confirmatory qHTS for agonist of cAMP-regulated guanine nucleotide exchange factor 4 (EPAC2) (AID 1645884);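 also: nucleotide exchange releases bodipy-GDP from Rap1 and this lowers its fluorescence; nearly all actives have a fitted effect of over 65% in size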; also: potency is read from the fitted curve at half-maximal effect; as to activation: % is scaled to controls: 0 for no effect and ±100 for the full control effect
[4] = target: Rap guanine nucleotide exchange factor 4 (Homo sapiens) (UniProt Q8WZA2); assay: Confirmatory qHTS for antagonist of cAMP-regulated guanine nucleotide exchange factor 4 (EPAC2) (AID 1645885); also: nearly all actives have a fitted effect of over 25% in size; also: potency is read from the fitted curve at half-maximal effect; as to activity change, negative = inhibition: % is scaled to controls: 0 for no effect and ±100 for the full control effect
[5] = target: Rap guanine nucleotide exchange factor 3 (Homo sapiens) (UniProt O95398); assay: Counterscreen qHTS for antagonist of cAMP-regulated guanine nucleotide exchange factor 3 (EPAC1) (AID 1645888); also: % of control where 0% means no effect
Summary of the method: (§1)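 Measured: fluorescence of BODIPY-GDP bound to Rap1B, which falls as exchange proceeds. Conditions include 50 uM competing GDP, 5 and 30 min reads, and a later cAMP challenge for antagonist detection.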

[6] = target: Rap guanine nucleotide exchange factor 3 (Homo sapiens) (UniProt O95398); assay: Counterscreen qHTS for agonist of cAMP-regulated guanine nucleotide exchange factor 3 (EPAC1) (AID 1645889); also: nearly all actives have a fitted effect of over 40% in size; also: potency is read from the fitted curve at half-maximal effect; as to activation: % of control where 0% means no effect
Summary of the method: as §1

Rap guanine nucleotide exchange factor 4 (Homo sapiens), sequence (Q8WZA2 whole entry, looked up): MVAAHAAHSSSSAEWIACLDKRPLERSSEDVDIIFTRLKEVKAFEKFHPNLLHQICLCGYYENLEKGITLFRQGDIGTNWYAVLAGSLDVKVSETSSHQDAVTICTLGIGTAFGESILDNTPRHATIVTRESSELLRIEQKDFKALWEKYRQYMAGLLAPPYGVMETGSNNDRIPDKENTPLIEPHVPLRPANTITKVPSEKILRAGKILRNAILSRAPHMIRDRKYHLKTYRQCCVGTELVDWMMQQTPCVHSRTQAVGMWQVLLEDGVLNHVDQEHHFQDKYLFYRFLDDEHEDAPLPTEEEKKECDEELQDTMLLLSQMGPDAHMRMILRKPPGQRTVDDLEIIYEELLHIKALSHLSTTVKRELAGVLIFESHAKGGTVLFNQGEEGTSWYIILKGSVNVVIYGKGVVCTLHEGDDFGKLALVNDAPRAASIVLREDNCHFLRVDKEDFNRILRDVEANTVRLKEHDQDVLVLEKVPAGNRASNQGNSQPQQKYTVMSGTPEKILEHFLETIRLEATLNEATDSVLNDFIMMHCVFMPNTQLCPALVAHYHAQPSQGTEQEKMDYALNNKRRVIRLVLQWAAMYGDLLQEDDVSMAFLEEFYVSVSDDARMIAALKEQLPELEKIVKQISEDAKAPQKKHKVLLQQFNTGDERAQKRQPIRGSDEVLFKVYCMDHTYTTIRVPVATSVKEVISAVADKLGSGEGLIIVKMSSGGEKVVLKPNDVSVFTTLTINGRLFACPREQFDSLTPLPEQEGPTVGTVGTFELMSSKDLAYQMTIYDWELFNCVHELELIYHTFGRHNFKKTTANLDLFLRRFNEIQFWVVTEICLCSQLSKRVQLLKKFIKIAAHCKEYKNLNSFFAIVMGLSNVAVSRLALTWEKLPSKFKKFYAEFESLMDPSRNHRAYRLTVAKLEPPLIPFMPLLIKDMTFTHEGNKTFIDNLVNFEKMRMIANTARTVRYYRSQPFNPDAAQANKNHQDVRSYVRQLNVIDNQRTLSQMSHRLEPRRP
Rap guanine nucleotide exchange factor 3 (Homo sapiens), sequence (O95398 whole entry, looked up): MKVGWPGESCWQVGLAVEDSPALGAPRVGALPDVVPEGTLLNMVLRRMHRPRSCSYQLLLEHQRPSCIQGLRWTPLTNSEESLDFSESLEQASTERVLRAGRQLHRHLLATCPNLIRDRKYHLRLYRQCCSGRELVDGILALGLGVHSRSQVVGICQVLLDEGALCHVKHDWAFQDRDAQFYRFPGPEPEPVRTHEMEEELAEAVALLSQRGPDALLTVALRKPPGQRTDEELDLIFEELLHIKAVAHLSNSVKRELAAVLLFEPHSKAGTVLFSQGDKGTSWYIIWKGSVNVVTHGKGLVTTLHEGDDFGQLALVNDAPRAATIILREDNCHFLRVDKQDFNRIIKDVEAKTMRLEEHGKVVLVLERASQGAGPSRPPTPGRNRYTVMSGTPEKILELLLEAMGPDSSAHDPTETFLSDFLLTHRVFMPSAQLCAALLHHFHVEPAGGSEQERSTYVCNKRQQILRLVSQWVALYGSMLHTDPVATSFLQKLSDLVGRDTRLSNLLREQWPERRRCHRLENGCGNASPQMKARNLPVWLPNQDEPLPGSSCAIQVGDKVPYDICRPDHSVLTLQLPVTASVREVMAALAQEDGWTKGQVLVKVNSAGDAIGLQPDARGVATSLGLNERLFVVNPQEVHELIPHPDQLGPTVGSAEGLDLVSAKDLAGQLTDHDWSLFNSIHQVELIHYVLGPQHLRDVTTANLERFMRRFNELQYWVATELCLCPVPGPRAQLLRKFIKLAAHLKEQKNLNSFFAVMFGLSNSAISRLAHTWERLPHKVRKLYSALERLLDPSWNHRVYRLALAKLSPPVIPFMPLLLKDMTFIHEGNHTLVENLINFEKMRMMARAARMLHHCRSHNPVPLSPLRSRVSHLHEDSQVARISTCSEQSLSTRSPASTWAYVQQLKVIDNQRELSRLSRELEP

O=C1C(Cl)=C(N2CCC(C(=O)O)CC2)C(=O)c2ccccc21
active: Potency [6] 15.8 µM
inactive: Potency [1] | Potency [2] | Potency [3] | Potency [4] | Potency [5]

Cc1ccc(C2=NOC(=O)/C2=C\c2ccc(C)o2)cc1
inactive: Potency [2] | Potency [3] | Potency [4] | Potency [5] | Potency [6]
active: Potency [1] 75.7 µM

CCCc1cc(=O)oc2c3c(cc(OCC(=O)NCc4ccccn4)c12)OC(C)(C)CC3
inactive: Potency [1] | Potency [2] | Potency [3] | Potency [4] | Potency [5] | Potency [6]

COC(=O)c1ccccc1NC(=O)CN1C(=O)COc2ccc(Cl)cc21
inactive: Potency [1] | Potency [2] | Potency [3] | Potency [4] | Potency [5] | Potency [6]

COc1cc(/C=C2\SC(=S)N(NS(=O)(=O)c3ccccc3)C2=O)ccc1O
inactive: Potency [1] | Potency [2] | Potency [3] | Potency [4] | Potency [5] | Potency [6]

CCOC(=O)C1=NNC2(CC(=O)N(c3cc(C)cc(C)c3)C2=O)C1 (stereo not drawn)
inactive: Potency [1] | Potency [2] | Potency [3] | Potency [4] | Potency [5] | Potency [6]

CCCCOc1ccccc1Cn1c(=O)sc2ccccc21
inactive: Potency [1] | Potency [2] | Potency [3] | outcome [4] inactive [at 12.7 µM] | Potency [5] | Potency [6]

CN1/C(=C\C=C(/C#N)C(=O)Nc2ccccc2F)C(C)(C)c2ccccc21
inactive: Potency [1] | Potency [4] | Potency [5]
active: Potency [2] 100 µM | Potency [3] 100 µM | Potency [6] 14.1 µM

COC(=O)c1cc2sccc2n1Cc1ccc(F)cc1
inactive: Potency [1] | Potency [2] | Potency [3] | Potency [4] | Potency [5] | Potency [6]

O=C(Cn1c(=O)oc2cc(S(=O)(=O)N3CCCCC3)ccc21)N1CCc2ccccc2C1
inactive: Potency [1] | Potency [2] | Potency [3] | Potency [4] | Potency [5] | Potency [6]

Cc1cc(C)n2[nH]c(=O)c(N=Nc3ccc(S(N)(=O)=O)cc3)c2n1
active: Potency [4] 84.9 µM
inactive: Potency [1] | Potency [2] | Potency [3] | Potency [5] | Potency [6]

COc1ccc(N2CCN(C(=O)CSc3ncn[nH]3)CC2)cc1
inactive: Potency [1] | Potency [2] | Potency [3] | Potency [4] | Potency [5] | Potency [6]

CCc1ccccc1N(CC(=O)NCCc1ccccc1)C(=O)CCC(=O)Nc1ccccn1
inactive: Potency [1] | Potency [2] | Potency [3] | Potency [4] | Potency [5] | Potency [6]

CCOc1cccc(CC(=O)NCc2ccc3c(c2)CCN3C(C)=O)c1OCC
inactive: Potency [1] | Potency [2] | Potency [3] | Potency [4] | Potency [5] | Potency [6]

COC(=O)CC1(C(=O)OC)Oc2ccc(Br)cc2C(=O)N1c1cc(Cl)cc(Cl)c1 (stereo not drawn)
active: Potency [4] 2.13 µM | Potency [6] 0.0282 µM
inactive: Potency [1] | Potency [2] | activation [3] 5.41% [at 17.1 µM, percent relative to cAMP agonist control] | activity change, negative = inhibition [5] -4.58% [at 30.8 µM]

CCCS(=O)(=O)N1CCC(C(=O)NCCN2CCCC2)CC1
inactive: Potency [1] | Potency [2] | activation [3] 10.1% [at 17.1 µM, percent relative to cAMP agonist control] | Potency [4] | activity change, negative = inhibition [5] -10.8% [at 30.8 µM] | activation [6] 25.6% [at 30.8 µM]

Cc1cc2c(c(=O)o1)C(c1ccc([N+](=O)[O-])o1)C(C#N)=C(N)O2 (stereo not drawn)
inactive: Potency [1] | Potency [2] | Potency [3] | Potency [4] | Potency [5] | Potency [6]

CCOC(=O)C1CCCN(C(=O)C(C)(C)Oc2ccc(Cl)cc2)C1 (stereo not drawn)
inactive: Potency [1] | Potency [2] | Potency [3] | Potency [4] | Potency [5] | Potency [6]

CCCCC(=O)N(c1ccc(C(=O)O)cc1)c1nc(-c2ccc(Cl)cc2)c(CC)s1
inactive: Potency [2] | activation [3] 5.89% [at 17.1 µM, percent relative to cAMP agonist control] | Potency [4] | activity change, negative = inhibition [5] -5.84% [at 30.8 µM] | activation [6] 19.6% [at 30.8 µM]
active: Potency [1] 50.1 µM

CCc1nnc(NS(=O)(=O)c2ccc(Nc3ccc([N+](=O)[O-])c4nonc34)cc2)s1
active: Potency [1] 42.6 µM
inactive: Potency [2] | Potency [3] | Potency [4] | Potency [5] | Potency [6]

CCOc1cc(/C=N/Nc2nc(-c3cccs3)c(NC(C)=O)s2)ccc1O
inactive: Potency [1] | Potency [2] | Potency [3] | Potency [4] | Potency [5] | Potency [6]

C#Cc1ccc([C@@H]2C=C(C(=O)NCc3nc4ccccc4[nH]3)O[C@H](OCC)[C@H]2CCCO)cc1
inactive: Potency [1] | Potency [2] | activation [3] 7.11% [at 17.1 µM, percent relative to cAMP agonist control] | Potency [4] | activity change, negative = inhibition [5] -6.31% [at 30.8 µM] | activation [6] 30.9% [at 30.8 µM]

COC(=O)CSc1nc(C)cc(Oc2ccccc2)n1
inactive: Potency [1] | Potency [2] | Potency [3] | Potency [4] | Potency [5] | Potency [6]

CCC/C(=C1/c2ccccc2C(=O)N1c1ccccc1)c1cnc(OC)nc1
inactive: Potency [1] | Potency [2] | Potency [3] | Potency [5] | Potency [6]
active: Potency [4] 37.9 µM

CCOC(=O)c1c(/N=C/C2=C(O)CC(C)(C)CC2=O)sc(C)c1C
inactive: Potency [1] | Potency [2] | activation [3] 5.64% [at 17.1 µM, percent relative to cAMP agonist control] | Potency [4] | activity change, negative = inhibition [5] -9.9% [at 30.8 µM] | activation [6] 1.97% [at 30.8 µM]

O=C(COC(=O)Cc1ccc(Cl)cc1)Nc1ccc2[nH]c(=O)[nH]c2c1
inactive: Potency [1] | Potency [2] | activation [3] -3.41% [at 17.1 µM, percent relative to cAMP agonist control] | Potency [4] | activity change, negative = inhibition [5] -14.8% [at 30.8 µM] | activation [6] -0.761% [at 30.8 µM]

Cc1nc(N(C)Cc2ccccc2)c2c(C)c(C)sc2n1
inactive: Potency [1] | Potency [2] | activation [3] 3.14% [at 17.1 µM, percent relative to cAMP agonist control] | Potency [4] | activity change, negative = inhibition [5] -24.2% [at 30.8 µM] | activation [6] 11.8% [at 30.8 µM]

COc1ccc(OC)c([C@@H]2OCCC=C[C@H]2C)c1
inactive: Potency [1] | Potency [2] | Potency [3] | Potency [5] | Potency [6]
active: Potency [4] 0.0675 µM

CCc1ccc(OCCCSc2nc(-c3ccc(C(C)(C)C)cc3)nc3cc(=O)[nH]n23)cc1
inactive: Potency [2] | Potency [3] | Potency [4] | Potency [5] | Potency [6]
active: Potency [1] 42.6 µM

CC(=O)N1c2ccc(S(=O)(=O)N(C)Cc3ccco3)cc2CC1C (stereo not drawn)
inactive: Potency [1] | Potency [2] | Potency [3] | Potency [4] | Potency [5] | Potency [6]

Cc1ccc2[nH]cc(C(c3ccccc3)c3ccc(C)s3)c2c1 (stereo not drawn)
inactive: Potency [1] | Potency [2] | Potency [3] | Potency [4] | Potency [5] | Potency [6]

CCC(=O)OCCCNc1nc(-c2ccc(Cl)cc2)nc2ccccc12
inactive: Potency [1] | Potency [2] | Potency [3] | Potency [4] | Potency [5] | Potency [6]

CC1(C(=O)NS(=O)(=O)c2ccc(Cl)s2)CCN1C(=O)c1ccc(C2CCCCC2)cc1 (stereo not drawn)
inactive: Potency [2] | activation [3] 6.57% [at 17.1 µM, percent relative to cAMP agonist control] | Potency [4] | activity change, negative = inhibition [5] -3.31% [at 30.8 µM] | activation [6] -4.08% [at 30.8 µM]
active: Potency [1] 79.4 µM

O=CN1N=C(c2ccccc2)CC1c1ccc(Cl)cc1 (stereo not drawn)
inactive: Potency [1] | Potency [2] | Potency [3] | Potency [4] | Potency [5] | Potency [6]

Cc1cc(C)c(C(=O)c2cccs2)c(C)c1
inactive: Potency [1] | Potency [2] | Potency [3] | Potency [4] | Potency [5] | Potency [6]

COc1cc2c(cc1OC)-c1cc(NC3CCCCC3)nc(=O)n1CC2
inactive: Potency [1] | Potency [2] | activation [3] -2.19% [at 17.1 µM, percent relative to cAMP agonist control] | Potency [4] | activity change, negative = inhibition [5] 14.4% [at 30.8 µM] | activation [6] 2.97% [at 30.8 µM]

COc1ccccc1Oc1ccnc2cc(Cl)ccc12
inactive: Potency [1] | Potency [2] | activation [3] 3.38% [at 17.1 µM, percent relative to cAMP agonist control] | Potency [4] | activity change, negative = inhibition [5] 3.13% [at 30.8 µM] | activation [6] 5.9% [at 30.8 µM]

O=C(NCCC(=O)N(CCc1ccccc1)Cc1ccccc1)c1ccccc1Cl
inactive: Potency [1] | Potency [2] | activation [3] 0.223% [at 17.1 µM, percent relative to cAMP agonist control] | Potency [4] | activity change, negative = inhibition [5] -6.01% [at 30.8 µM] | activation [6] 7.42% [at 30.8 µM]

CCc1ccc(-c2nc(CS(=O)CC(=O)NCc3cccnc3)c(C)o2)cc1 (stereo not drawn)
inactive: Potency [1] | Potency [2] | Potency [3] | Potency [4] | Potency [5] | Potency [6]

Cc1ccc(N2NC(=O)/C(=C\c3cc4c(cc3[N+](=O)[O-])OCO4)C2=O)cc1C
active: Potency [1] 75.7 µM
inactive: Potency [2] | Potency [3] | Potency [4] | Potency [5] | Potency [6]

CC(=O)c1c(C(C)=O)c(C)n(-c2nc(-c3ccccc3)c(C)s2)c1C
inactive: Potency [1] | Potency [2] | Potency [3] | Potency [4] | Potency [5] | Potency [6]

Cc1ccc(C(=O)O/N=C(\c2ccccc2)c2cccnc2)cc1
inactive: Potency [1] | Potency [2] | activation [3] -3.55% [at 17.1 µM, percent relative to cAMP agonist control] | Potency [4] | activity change, negative = inhibition [5] 3.07% [at 30.8 µM] | activation [6] 8.08% [at 30.8 µM]

O=C(Cn1cnc2scc(-c3cccc([N+](=O)[O-])c3)c2c1=O)NCc1ccco1
inactive: Potency [2] | Potency [3] | Potency [4] | Potency [5] | Potency [6]
active: Potency [1] 37.9 µM
